Compounds without any hit were thinned out: in the full panel of roughly 83,000, 20% have a hit.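 Testing used 96-well plates and a 48-hour single-concentration exposure. Example: -40 means 40% of the starting cells died.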 Values without a mark were called inactive. Calls of active or inactive are those of the source. The calls were made as follows: active = growth percent below 10; inactive = the rest.

The assay has as its system MDA-MB-468 breast. Description: NCI-60 one-dose screen, 48 h (100 = growth as untreated, 0 = no growth, -100 = all killed). Conditions: 10 µM unless noted.
Take `S=c1sc2ccccc2n1CN1CCCCC1`: the growth is 108%. Consider `COc1ccc(-c2csc(NC(=O)N3CCN(c4cc5c(cc4F)c(=O)c(C(=O)O)cn5C4CC4)CC3)n2)cc1`, for which the growth is -2.96% (active). As for `CC1(C)CC[C@]23CC[C@]4(C)[C@H](CC[C@@H]5[C@@]6(C)C/C(=C/c7ccncc7)C(=O)C(C)(C)[C@@H]6CC[C@]54C)[C@H]2[C@H]1OC3`, the growth is 91.1%.

Turning to `CN(C)C/C=C/C(=O)Nc1cc2c(Nc3ccc(F)c(Cl)c3)ncnc2cc1O[C@H]1CCOC1`, the growth was -40.5% (active). The same measure for `Clc1ccc2c(c1)C(Br)c1cc(Cl)cc(Cl)c1-2` (configuration not stated): 96.7%. Turning to `COc1ccc(C(=O)Cn2c(C(=O)c3ccc(Cl)cc3)nc3ccccc32)cc1`, the growth was 63.9%. In the case of `COc1ccc(Nc2nc(SC)nc(-c3cccc([N+](=O)[O-])c3)c2C#N)cc1`, the growth was 54.7%.

Turning to `NC(N)=N/N=C/CO`, the growth was 107%. Turning to `Cc1ncc(C(=O)Nc2ccc(CN3CCN(C)CC3)c(C(F)(F)F)c2)cc1C#Cc1c(N)ncc2ccc(C#N)cc12`, the growth is 98.5%. `COc1cc(OC)cc(C(=O)Nc2cccc(C#Cc3cccc4[nH]nc(N)c34)c2)c1`: the growth was 31.8%.

Regarding `CCN1C(=S)N(CC)C2C1N=C(SC)N2/N=C/C=C/c1ccccc1[N+](=O)[O-]` (configuration not stated), the growth is 99.8%.

Consider `CC(=O)c1nc2ccccc2n1CCN1CCN(C)CC1`, for which the growth was -20.2% (active). The same measure for `O=C(Nc1ccccc1)Nc1ncnc2c1ncn2-c1ccc(Cl)cc1`: 92.2%; for `COc1ccc(Nc2nc(Nc3cc(C)[nH]n3)c3cc(OC)c(OC)cc3n2)cc1`: -69.9% [20 µM] (active). In the case of `O=C1c2c(c3c4cc(Br)ccc4[nH]c3c3ccc4ccccc4c23)C(=O)N1CCN1CCCCC1`, the growth is 15%.

`CC(=O)c1cccc(NS(=O)(=O)c2cccc(C(=O)Nc3ccc(Br)cc3)c2)c1`: the growth is 1.14% [25 µM] (active).

Turning to `[2H]C([2H])([2H])Oc1ccc(F)cc1/C=C/C(=O)/C=C(O)/C=C/c1cc(F)ccc1OC([2H])([2H])[2H]`, the growth was 91.6%. The same measure for `CSc1ccc2c3c(n(CCCn4ccnc4)c(=O)c2c1)-c1ccccc1C3=O`: 18.2%; for `CN1CCN(c2ccc(N3Cc4ccccc4OC4=C3C(=O)c3c(O)ccc(O)c3C4=O)cn2)CC1`: -60.1% (active). `COc1ccc(/C(Cl)=N/N=C(\Cl)c2cc(OC)c(OC)c(OC)c2)cc1OC(C)=O`: the growth is 95.5%.

Take `COc1ccccc1C(=O)CSc1nc(Nc2ccc(S(N)(=O)=O)cc2)c2ccccc2n1`: the growth was 99.7%. In the case of `CCOC(=O)C1=CSC2=NC3=C(CCC/C3=C\c3cc(OC)c(OC)c(OC)c3)C(c3cc(OC)c(OC)c(OC)c3)N12` (configuration not stated), the growth was 33.8%.

With `Oc1c(Cl)cc(Cl)cc1/C=N/Nc1nnc(N/N=C/c2cc(Cl)cc(Cl)c2O)c2ccccc12`, the growth is -29.9% (active).

As for `O=C1CCCCCCCCC(O)C(O)CCCC(c2cccs2)O1` (configuration not stated), the growth is 95.5%. Consider `CN1CCN(CCCn2c3c(sc4ncccc43)c(=O)n3nnc(-c4ccccc4)c23)CC1`, for which the growth is 98.6%. With `O=C1/C(=C/c2ccc(Cl)cc2)CN(Cc2cn(CCNc3ccnc4cc(Cl)ccc34)nn2)C/C1=C\c1ccc(Cl)cc1`, the growth is -76.2% (active). The same measure for `O=C(Oc1cccc2ccccc12)c1ccccc1C(=O)c1ccccc1`: 103%; for `CCCCCCCCCCC/C=C\C[C@H](O)C/C=C1/C(=O)C=C[C@@H]1C/C=C\CCCC(=O)OC`: -46.3% (active); for `N#C/C(=C\c1ccc(Br)cc1)n1nnc2ccccc21`: 6.92% (active). The same measure for `CS(=O)(=O)N1CCN(Cc2cc3nc(-c4cccc5[nH]ncc45)nc(N4CCOCC4)c3s2)CC1`: -19.6% (active); for `Cc1ccccc1C1CC(=O)c2ccccc2C1C` (configuration not stated): 83%. The same measure for `CC1CCN(CC(=O)Nn2c(COc3ccccc3)nc3ccccc3c2=O)CC1`: 50.9%; for `O=c1ccc2ccccc2o1`: 114%.

As to `CCCCCCCCCCCCCCNc1nc(CO)ncc1-c1ccc(C(F)(F)F)cc1`, the growth is 98.1%. The same measure for `Clc1ccc(N/N=C(/c2ccccc2)c2ccccn2)nc1`: 4.13% (active); for `COc1cc2cc(Oc3ccc(NC(=O)Nc4cc(C(F)(F)F)cc(C(F)(F)F)c4)cc3)c(C)nc2cc1OCCN1CCCCC1`: -78.6% (active); for `O=C(Nc1cccc(-n2cc(-c3ccncc3)c(-c3ccc(Cl)c(O)c3)n2)c1)Nc1ccc(Cl)c(Cl)c1`: 2.25% (active).

The values are drawn from PubChem BioAssay (NCI).
